According to PubChem BioAssay (EPA / NIEHS):
“And” between values parts separate entries of the source, which are not always exact repeats. Equal values may be shown once. Inconclusive results are not listed. Where a structure was tested more than once in an assay, its records may differ in their call. The source made the active and inactive calls. Rule for the calls, unless noted: active = hit-call score of the fitted dose curve at least 0.9, where 1 is the maximum; inconclusive = response in the unintended direction; inactive = score below 0.9.

Experiments:
[1] = target: Cellular tumor antigen p53 (Homo sapiens) (UniProt P04637); experiment: TOX21_p53_BLA_p3_ratio: Tox21 HCT-116 p53 Agonism Beta-lactamase Assay, Ratio, Phase 3 (AID 2283596)
Summary of the method: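 HCT116 p53-bla cells (4000/well) given compound in DMSO (217-fold dilution) after 5 h, incubated 16 h at 37C. CCF4-AM substrate 2 h at room temperature; 460/530 nm emission ratio, gain fitted against DMSO.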

[2] = TOX21_p53_BLA_p4_viability: Viability Assessment in the Tox21 HCT-116 p53 Agonism Beta-lactamase Assay, Phase 4 (AID 2283597);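 note: hits lower the luminescence signal meaning cytotoxicity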
Summary of the method: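 HCT116 p53-bla cells (4000/well) rested 5 h at 37C, then received compounds in DMSO (217-fold dilution) for 16 h at 37C, 5% CO2. CellTiter-Glo was added after the CCF4-AM read, and luminescence was read after 30 min at room temperature.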

[3] = target: Cellular tumor antigen p53 (Homo sapiens) (UniProt P04637); experiment: TOX21_p53_BLA_p5_ratio: Tox21 HCT-116 p53 Agonism Beta-lactamase Assay, Ratio, Phase 5 (AID 2283599)
Summary of the method: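 HCT-116 cells carrying a p53-inducible beta-lactamase reporter were seeded at 4000 cells/well and dosed after 5 h with compound in DMSO (217-fold dilution). After 16 h at 37C, CCF4-AM substrate was added for 2 h, and the 460/530 nm emission ratio was scored as gain-of-signal versus DMSO.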

[4] = TOX21_p53_BLA_p5_viability: Viability Assessment in the Tox21 HCT-116 p53 Agonism Beta-lactamase Assay, Phase 5 (AID 2283600)
Summary of the method: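 Cells were plated at 4000/well, rested 5 h at 37C, then given compounds in DMSO (217-fold dilution) for 16 h at 37C, 5% CO2. Following the CCF4-AM beta-lactamase read, CellTiter-Glo was added and luminescence was read after 30 min at room temperature.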

[5] = target: Cellular tumor antigen p53 (Homo sapiens) (UniProt P04637); experiment: TOX21_p53_BLA_p4_ratio: Tox21 HCT-116 p53 Agonism Beta-lactamase Assay, Ratio, Phase 4 (AID 2283601)
Summary of the method: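 HCT116 cells carrying an inducible beta-lactamase reporter were plated at 4000 cells/well, rested 5 h, then exposed to compounds in DMSO (217-fold dilution) for 16 h at 37C. CCF4-AM substrate was loaded 2 h at room temperature; 460/530 nm emission ratio scored gain-of-signal versus DMSO.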

[6] = target: Cellular tumor antigen p53 (Homo sapiens) (UniProt P04637); experiment: TOX21_p53_BLA_p2_ratio: Tox21 HCT-116 p53 Agonism Beta-lactamase Assay, Ratio, Phase 2 (AID 2283592)
Summary of the method: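 HCT116 cells carrying a p53-responsive beta-lactamase reporter were plated, incubated 5 h at 37C, then dosed with compounds in DMSO (217-fold dilution) for 16 h. CCF4-AM substrate was added for 2 h at room temperature; the 460/530 nm emission ratio gave gain-of-signal activity relative to DMSO.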

[7] = CCTE_Harrill_HTTr_Viability_MCF7: CCTE's 6-hour Cell Viability Assessment for the High-Throughput Transcriptomics (HTTr) Platform, in MCF-7 cells cultured in DMEM + 10% fetal bovine serum, Harrill Lab (AID 2284010; active = hit-call score of the fitted dose curve at least 0.9, where 1 is the maximum; inactive = score below 0.9)
Summary of the method: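 Viability measured through PI dye exclusion by high-content imaging at 6 h post-dosing.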

[8] = CCTE_Harrill_HTTr_Apoptosis_MCF7: CCTE's 6-hour Apoptosis Assessment for the High-Throughput Transcriptomics (HTTr) Platform, in MCF-7 cells cultured in DMEM + 10% fetal bovine serum, Harrill Lab (AID 2284011; active = hit-call score of the fitted dose curve at least 0.9, where 1 is the maximum; inactive = score below 0.9)
Summary of the method: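 MCF-7 cells in DMEM + 10% fetal bovine serum were exposed to chemicals for 6 hours over an eight-point dilution series. Caspase-3/7 activation was imaged by high content imaging with CellEvent Caspase 3/7 Green; bidirectional fitting used DMSO as baseline.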

[9] = CCTE_Harrill_HTTr_CellCount_MCF7: CCTE's Cell Proliferation Assessment for the High-Throughput Transcriptomics (HTTr) Platform, Harrill Lab (AID 2284012);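 note: count of Hoechst-stained nuclei per well by high-content imaging in MCF-7 cells; cells exposed to compound for six hours; intended direction is loss of nuclei count meaning fewer cells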
Summary of the method: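 Nuclei counting (Hoechst, high content imaging) in MCF-7 after a 6 h treatment at eight concentrations. Activity fitted bidirectionally, DMSO as negative control.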

[10] = target: Thyroid hormone receptor alpha (Rattus norvegicus) + Thyroid hormone receptor beta (Rattus norvegicus) (UniProt P18113+P63059); experiment: TOX21_TR_LUC_GH3_Antagonist_Followup: Tox21 GH3 Thyroid Hormone Receptor Antagonism Luciferase Follow-Up Assay (AID 2283942)
Summary of the method: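 Rat pituitary GH3 cells with a TRα/TRβ-driven luciferase reporter, 5 h attachment, then 15 concentrations (92 uM to 5nM final) plus 1.0 nM T3 agonist, 24 h at 37C/5% CO2. ONE-Glo luminescence; signal change fitted against DMSO baseline.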

THRB (gene 7068) = THRB (gene 7068) (UniProt P10828); experiment: TOX21_TRB_BLA_Antagonist_Followup_ratio: Tox21 Thyroid Hormone Receptor beta Antagonism Beta-lactamase (BLA) Follow-Up Assay, Ratio (AID 2283958)
Summary of the method: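 In this antagonist-mode follow-up, a stably integrated GAL4-TRβ LBD fusion drives a UAS-beta-lactamase reporter in HEK293T cells. Loss of ratio signal relative to DMSO after 18 h treatment indicates activity; parallel CellTiter-Glo flags cytotoxicity.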

[11] = TOX21_TRB_BLA_Antagonist_Followup_viability: Viability Assessment in the Tox21 Thyroid Hormone Receptor beta Antagonism Beta-lactamase (BLA) Follow-Up Assay (AID 2283961)
Summary of the method: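 HEK293T cells stably expressing GAL4-DBD/human TRβ-LBD with UAS-bla reporter, 3,000 cells/well in phenol red-free DMEM, 2% charcoal-stripped FBS. Compounds at 11 concentrations in triplicate, 18 h at 37C/5% CO2; viability by CellTiter-Glo luminescence after 30 min at room temperature.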

[12] = target: Retinoic acid receptor RXR-alpha (Homo sapiens) (UniProt P19793); experiment: TOX21_TR_RXR_BLA_Antagonist_Followup_ratio: Tox21 Thyroid Hormone Receptor beta Retinoid X Receptor alpha (RXRa) Antagonism Beta-lactamase (BLA) Follow-Up Assay, Ratio (AID 2283972)
Summary of the method: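 RXRa-UAS-bla HEK293T cells in phenol red-free DMEM with 2% charcoal-stripped FBS; compounds at 11 concentrations in triplicate, 16 h at 37C. LiveBLAzer FRET-B/CCF4-AM substrate 2 h at room temperature; read as 460:530 nm ratio versus DMSO.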

[13] = TOX21_TR_RXR_BLA_Antagonist_Followup_viability: Viability Assessment in the Tox21 Thyroid Hormone Receptor beta Retinoid X Receptor alpha (RXRa) Antagonism Beta-lactamase (BLA) Follow-Up Assay (AID 2283979)
Summary of the method: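 RXRa-UAS-bla HEK293T cells seeded 2,500/well in phenol red-free DMEM with 2% charcoal-stripped FBS, attached 5 h, then exposed to compounds at 11 concentrations in triplicate for 16 h at 37C/5% CO2. Viability read by CellTiter-Glo ATP luminescence; bidirectional fit versus DMSO.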

Measured: AC50

Chain of Cellular tumor antigen p53 (Homo sapiens) (P04637 whole entry, looked up): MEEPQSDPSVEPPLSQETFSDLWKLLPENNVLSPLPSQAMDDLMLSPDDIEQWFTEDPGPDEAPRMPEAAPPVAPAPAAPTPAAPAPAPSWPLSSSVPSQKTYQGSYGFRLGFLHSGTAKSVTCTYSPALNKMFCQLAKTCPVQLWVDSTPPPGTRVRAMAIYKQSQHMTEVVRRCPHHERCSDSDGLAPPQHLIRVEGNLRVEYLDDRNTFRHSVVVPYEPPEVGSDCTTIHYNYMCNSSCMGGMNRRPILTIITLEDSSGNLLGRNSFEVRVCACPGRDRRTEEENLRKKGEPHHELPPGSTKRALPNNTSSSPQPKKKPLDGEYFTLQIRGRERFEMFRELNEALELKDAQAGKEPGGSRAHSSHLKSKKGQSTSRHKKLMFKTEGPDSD
Chain of THRB (gene 7068) (P10828 whole entry, looked up, the tested form may be a part): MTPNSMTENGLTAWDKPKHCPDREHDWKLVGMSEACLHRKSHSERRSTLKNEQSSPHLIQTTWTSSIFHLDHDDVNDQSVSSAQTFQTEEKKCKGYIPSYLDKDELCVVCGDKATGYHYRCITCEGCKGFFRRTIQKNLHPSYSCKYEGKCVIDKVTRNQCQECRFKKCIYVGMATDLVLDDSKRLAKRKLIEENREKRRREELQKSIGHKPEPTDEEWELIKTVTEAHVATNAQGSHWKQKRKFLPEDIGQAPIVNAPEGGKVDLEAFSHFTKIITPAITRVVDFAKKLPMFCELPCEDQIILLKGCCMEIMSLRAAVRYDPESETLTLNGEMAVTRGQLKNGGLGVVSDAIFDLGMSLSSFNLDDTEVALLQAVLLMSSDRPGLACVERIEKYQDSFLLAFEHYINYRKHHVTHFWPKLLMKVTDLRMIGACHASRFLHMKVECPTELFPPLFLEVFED
Chain of Retinoic acid receptor RXR-alpha (Homo sapiens) (P19793 whole entry, looked up): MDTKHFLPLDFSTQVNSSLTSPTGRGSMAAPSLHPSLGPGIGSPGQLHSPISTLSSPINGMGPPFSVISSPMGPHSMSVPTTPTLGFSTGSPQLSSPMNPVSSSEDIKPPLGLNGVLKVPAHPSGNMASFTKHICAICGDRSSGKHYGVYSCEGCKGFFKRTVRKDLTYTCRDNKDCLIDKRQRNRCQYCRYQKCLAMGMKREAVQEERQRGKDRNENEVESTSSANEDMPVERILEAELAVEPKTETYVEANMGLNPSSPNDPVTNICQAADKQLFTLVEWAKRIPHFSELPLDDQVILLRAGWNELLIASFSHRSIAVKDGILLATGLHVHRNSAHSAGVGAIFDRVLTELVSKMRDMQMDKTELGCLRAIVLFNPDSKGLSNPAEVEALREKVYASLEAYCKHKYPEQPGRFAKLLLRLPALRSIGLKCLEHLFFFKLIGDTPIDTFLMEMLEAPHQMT

CC(=O)C=Cc1ccco1
inactive: [1] | [2] | [3] | [4] | [5]

CC(C)(C)NC[C@H](O)COc1nsnc1N1CCOCC1
inactive: [6] | [1] | [2] | [3] | [5] | [7] | [8] | [9]

O=C(NCCN1CCOCC1)c1ccc(Cl)cc1
inactive: [6] | [1] | [2] | [3] | [4] | [5]

Nc1ccc2cc3ccc(N)cc3nc2c1
inactive: [11] | [13]
active: [6] 968 nM and 3.15 µM | [1] 2.62 µM and 5.87 µM | [3] 2.96 µM and 4.81 µM | [5] 1.64 µM and 3.71 µM | [10] 13.1 µM | THRB (gene 7068) 32.4 µM and 28.8 µM | [11] 19.5 µM | [12] 17.5 µM and 7.59 µM

NC(=O)CC[C@@H]1NC(=O)[C@H](Cc2ccccc2)NC(=O)[C@H](Cc2ccc(O)cc2)NC(=O)CCSSC[C@@H](C(=O)N2CCC[C@H]2C(=O)N[C@@H](CCCN=C(N)N)C(=O)NCC(N)=O)NC(=O)[C@H](CC(N)=O)NC1=O
inactive: [6] | [1] | [3] | [5]

Nc1cc(C(Cl)=C(Cl)Cl)c(S(N)(=O)=O)cc1S(N)(=O)=O
inactive: [6] | [1] | [2] | [3] | [4] | [5]
